# aSyn UTR act: Activators working through SNCA 5'UTR binding (MLPCN). alpha-synuclein 5'UTR reporter, activators screen. AID 1814. hit rate 7.1% among 300,000. activity score, % (tested at 7.5 µM), hits read low; in the data active means activity score below about -60%
# Active calls of the source: *. The list is a sample of the results.
SMILES,aSyn UTR act
O=C(O)c1ccccc1-c1ccc(/C=C2\SC(=O)N(c3ccccc3)C2=O)o1,-72*
COc1ccc(N=C2C(=Nc3ccc(OC)cc3)N(c3ccc(N(C)C)cc3)C(=S)N2c2ccc(OC)cc2)cc1,99
Cc1cccc(NC(=O)Nc2ccc3c(c2)N(C)C(=O)CS3)n1,-83*
CCn1c(C)nc2cc(NC(=O)Nc3cccc(C(C)=O)c3)ccc21,-99*
Nc1sccc1C(=O)c1ccc(Cl)cc1,-120*
COc1cc(SC)ccc1C(=O)Nc1ncc(Cl)cc1Cl,-91*
O=C(NCCSc1ccccc1)c1ccccc1F,-76*
S=C(NCCc1ccccn1)NC1CC2CCC1C2 (stereo not given),-62*
O=C(CCc1ccccc1)Nc1ccc(NC(=O)c2ccco2)nc1,-71*
O=C(O)c1ccc(-c2nc(-c3ccc(Cl)cc3)cs2)cc1,-173*
Cc1nn(-c2ccc(C(=O)O)cc2)c(N)c1-c1ccccc1,-179*
O=[N+]([O-])c1ccc(-c2cn3c(n2)SCC3)cc1,-81*
CC(C)c1ccc(-c2cc(C(=O)N3N=C(C(F)F)CC3(O)C(F)F)c3ccccc3n2)cc1 (stereo not given),-166*
CCOc1ccc(/C=C2/SC(=O)NC2=S)cc1,-95*
Cc1ccc(/C(N)=N/OC(=O)CCCc2ccccc2)cc1,-68*
COc1ccccc1-c1nc(-c2ccncc2)no1,-123*
C=C(C(=O)c1ccccc1)C(C)C(=C)C(=O)c1ccccc1,-149*
O=C(/C=C/c1ccccc1)Nc1cccnc1,-143*
Cc1cc(C)c2c(CN3CCC(C)CC3)cc(=O)oc2c1,-157*
COc1cc(OC)cc(C(=O)Nc2ccc(Nc3ccccc3)cc2)c1,-165*
CN(C)/C=C/C(=O)c1cnc(-c2ccccc2)s1,-116*
CC1CCC(NC(=O)CCC(=O)N2CC(C)Oc3ccccc32)CC1 (stereo not given),-144*
Nc1nc(CSc2ncccn2)nc(Nc2ccccc2)n1,-148*
CCc1ccc2c(c1)/C(=N/N(C)C(=S)NC)C(=O)N2,-71*
CCCc1cc(C(=O)Nc2cccc(C(C)=O)c2)no1,-80*
SMILES,aSyn UTR act
Cc1ccc(-n2c(C)c(C)c3c(NCCCO)ncnc32)cc1,-165*
CCCCOc1ccccc1NC(=O)Cn1c(-c2nonc2N)nc2ccccc21,124
Cc1ccc(NC(=O)C2CCC(CNc3c(N4CCC(C)CC4)c(=O)c3=O)CC2)cc1F (stereo not given),61
O=[N+]([O-])c1cc(S(=O)(=O)NCCN2CCOCC2)ccc1Sc1nnnn1-c1ccccc1,-96*
Cc1cccc(C(=O)Nc2ccc(O)cc2)c1,-98*
CCC1CCCCN1S(=O)(=O)c1ccc2c(c1)CCN2C(C)=O (stereo not given),57
Cc1ccc(/C=C2\SC(=S)N(CCCC(=O)Nc3cccnc3)C2=O)cc1,79
O=C(Nc1ccccn1)c1ccc(Cl)c(S(=O)(=O)N2CCCCCC2)c1,-81*
COc1cc(NC(=O)c2c(F)cccc2F)nc(OC)n1,-117*
Cc1c(C(=O)Nc2cccc(Cl)c2)c2ccccn2c1CCc1ccncc1,-103*
COc1ccc(Br)c(-c2nnc(CS(=O)(=O)c3ccccc3)o2)c1,-85*
COc1ccc2nc(NC(=O)C3CCN(C(=O)c4ccco4)CC3)sc2c1,-73*
N=c1c2c(n(Cc3ccc(Br)cc3)c3c1CCC3)CCCC2,60
CCCS/C(N)=N/N=C/c1cc(C)ccc1O,-138*
CC(/C=N/NC(=O)CN1CCN(Cc2ccc(Cl)cc2)CC1)=C\c1ccco1,-87*
N=c1oc2ccccc2cc1-c1nc(-c2ccccc2)cs1,-64*
C=CCn1c(C)cc(C(=O)COC(=O)c2ccc(N)c([N+](=O)[O-])c2)c1C,-142*
Cc1ccc(S(=O)(=O)/N=C(/NNC(=O)c2cccc(Cl)c2)c2ccccc2)cc1,-101*
CC(C)(C)C(=O)OCc1nc(-c2ccc(F)cc2)cs1,-106*
Cc1ccc(SCC(=O)Nc2cccc(C)c2)cc1,-135*
Cc1ccc(-n2nnnc2CNC(=O)c2ccc([N+](=O)[O-])o2)cc1C,-98*
CC(=O)Nc1sc(C)c(C)c1C(=O)Nc1ccc(C)cc1,-66*
CC(=O)Nc1ccc(-c2csc(-c3cccnc3)n2)cc1,-112*
CCC(C)Nc1nc(N)c([N+](=O)[O-])c(NC2CCCCC2)n1 (stereo not given),102
CC(=O)Oc1cc(O)c2c(=O)c(OC(C)=O)c(-c3ccc(OC(C)=O)c(OC(C)=O)c3)oc2c1,-116*
SMILES,aSyn UTR act
CN(C(=O)c1cccc(COc2ccc(Cl)cc2Cl)c1)c1ccccc1,-120*
COc1cccc(OCc2cc(/C=N/NC(=O)c3ccn[nH]3)ccc2OC)c1,-71*
O=C(N/N=C/c1ccc(Br)s1)c1ccc([N+](=O)[O-])cc1,84
CCc1cccc(NC(=O)c2ccc(Br)o2)c1,-116*
O=C(Nc1ccccc1)c1cnc[nH]1,-68*
CC(C)C(=O)Nc1nc2cc3c(cc2s1)OCO3,-179*
Cc1cc(Br)ccc1NC(=O)CNC(=O)Cn1ncc(Cl)c(Cl)c1=O,63
O=C(C1CCCN1S(=O)(=O)c1cccc2nsnc12)N1CCN(c2ccccc2)CC1 (stereo not given),-63*
CCCOc1ccc(OCCSc2nnc(N)s2)cc1,-89*
Cc1ccc(C)c(Cn2nnc(C(=O)Nc3ccc4c(c3)OCCO4)c2N)c1,-106*
Cc1ccc(OCc2cn3cccnc3n2)cc1,-62*
CCN(CC)CCNC(=O)c1cc2c(=O)n(C)c3ccccc3c2s1,-70*
COc1cc(C(=O)Nc2ccc(N(C)C)cc2)c([N+](=O)[O-])cc1OC,-75*
CCc1ccc(/C=C2\SC(=S)N(CCC(=O)Nc3cc(C)on3)C2=O)cc1,69
CCOC(=O)Nc1ccc(NC(=O)c2ccccc2F)cc1,-149*
CNC(=O)C(=O)Nc1nc(C23CC4CC(CC(C4)C2)C3)cs1,-129*
Cc1ccc(Cn2cc(-c3ccccc3)nn2)cc1,-124*
CCOc1ccc(-c2ccc(SCC(=O)NC3CCCCC3)nn2)cc1,-69*
COc1ccc(CNC(=O)c2noc3c2CCCCC3)cc1,-62*
N#C/C(=C/c1ccc([N+](=O)[O-])cc1)C(=O)Nc1ccccc1O,-134*
CC1CCCCN1S(=O)(=O)c1ccc(C(=O)N(CCCN(C)C)c2nc3ccc(Br)cc3s2)cc1 (stereo not given),67
COC(=O)c1cn[nH]c1NC(=S)Nc1ccc(C)cc1Cl,-127*
Cc1nc(-c2ccc3c(c2)OCCCO3)cs1,-100*
C/C(CC(=O)Nc1ccc(Cl)cc1C(F)(F)F)=N\NC(=O)c1ccccn1,-127*
COc1ccc(-c2oc3cc(OC)c(O)c(OC)c3c(=O)c2OC)cc1O,65
SMILES,aSyn UTR act
CCCCNC(=O)C1CC(c2cccc([N+](=O)[O-])c2)=NO1 (stereo not given),-171*
CC(C)(C)C(=O)c1sc(Nc2ccccc2)nc1N,-180*
Cc1cccn2c(=O)c3cc(C(=O)NCCN4CCOCC4)c(=N)n(CCc4ccccc4)c3nc12,-128*
COc1cccc(NC(=O)c2cccc(OC)c2OC)c1,-168*
Cc1ccccc1OCC(=O)Nc1cccc(C(=O)O)c1,105
COc1ccc(C2/C=C\CN(C(=O)Nc3ccc(C(F)(F)F)cc3)CC(=O)N2Cc2ccc(F)cc2)cc1 (stereo not given),71
CCn1nc(C)c(/C=N/NC(=O)c2ccoc2C)c1C,-112*
CCOc1ccccc1NC(=O)Nc1ccc2c(c1)OCO2,-85*
CCCOc1ccc(-c2cn3ccccc3n2)cc1[N+](=O)[O-],-114*
O=C(Nc1sc2c(c1C(=O)O)CCCC2)c1ccc(F)cc1,-94*
COc1cc(OC)cc(C(=O)Nc2ccc3nc4n(c(=O)c3c2)CCCC4)c1,-120*

# Screens: PubChem, Broad Institute
